Experimental data from ChEMBL document CHEMBL3988442, “University of Dundee, Small-Polar-MMV Screening Library” (2021).
For some of these results: Measured potencies and affinities stand elsewhere.

Columns and labels:
Set-up in all cases: scale not given: direction of the effect not stated beside the values
[1] = target: Protein translocase subunit SecA (Escherichia coli (strain K12)) (UniProt P10408); assay: Assay to Identify E. coli SecA ATPase Inhibitors; format: functional; details: 30 µM
[2] = target: T1, Ubiquitin-activating enzyme e1, putative (Leishmania donovani (strain BPK282A1)) (UniProt E9BSI1); assay: Leishmania donovani Ubiquitin Activating Enzyme (LdE1); format: functional; details: 30 µM
T1 sequence (whole entry): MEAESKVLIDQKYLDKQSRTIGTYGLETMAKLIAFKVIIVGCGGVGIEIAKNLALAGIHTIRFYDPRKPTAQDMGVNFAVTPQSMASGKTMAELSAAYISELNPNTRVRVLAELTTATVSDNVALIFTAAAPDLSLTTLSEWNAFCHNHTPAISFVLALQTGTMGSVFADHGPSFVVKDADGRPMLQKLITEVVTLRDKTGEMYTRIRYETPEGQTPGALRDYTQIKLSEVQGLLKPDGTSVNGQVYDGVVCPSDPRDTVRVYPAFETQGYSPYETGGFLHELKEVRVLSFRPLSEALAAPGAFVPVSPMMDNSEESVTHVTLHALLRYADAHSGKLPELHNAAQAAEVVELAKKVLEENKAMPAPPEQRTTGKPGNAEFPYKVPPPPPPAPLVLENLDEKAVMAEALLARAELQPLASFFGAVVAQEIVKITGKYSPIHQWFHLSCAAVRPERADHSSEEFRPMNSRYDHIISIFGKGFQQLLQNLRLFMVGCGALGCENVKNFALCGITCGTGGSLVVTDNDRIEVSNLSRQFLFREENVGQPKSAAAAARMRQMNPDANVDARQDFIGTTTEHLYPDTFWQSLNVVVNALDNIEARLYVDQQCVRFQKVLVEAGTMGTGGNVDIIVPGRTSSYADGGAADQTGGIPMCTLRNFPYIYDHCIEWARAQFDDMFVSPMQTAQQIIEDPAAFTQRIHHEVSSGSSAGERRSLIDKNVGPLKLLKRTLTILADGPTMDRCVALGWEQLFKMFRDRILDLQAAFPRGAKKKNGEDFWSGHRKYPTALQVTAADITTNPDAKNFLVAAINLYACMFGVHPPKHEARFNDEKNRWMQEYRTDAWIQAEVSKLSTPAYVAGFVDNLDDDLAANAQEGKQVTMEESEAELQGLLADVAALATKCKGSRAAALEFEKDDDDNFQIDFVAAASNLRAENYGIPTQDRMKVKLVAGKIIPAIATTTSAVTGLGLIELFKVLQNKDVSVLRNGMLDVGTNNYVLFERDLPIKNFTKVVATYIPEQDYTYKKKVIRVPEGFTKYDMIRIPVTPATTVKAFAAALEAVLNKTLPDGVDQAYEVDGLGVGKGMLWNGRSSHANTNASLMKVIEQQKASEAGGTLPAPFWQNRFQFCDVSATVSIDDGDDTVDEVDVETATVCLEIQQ

[3] = target: AMP-activated protein kinase, AMPK (Homo sapiens) (UniProt P54646+O43741+P54619+Q9UGJ0+Q9Y478+Q13131+Q9UGI9); assay: AMP-dependent Kinase enzyme assay. An in vitro enzyme assay that detects ADP turnover that is directly proportional to AMPK activity. This uses naive AMPK that is activated during the assay with MK-8722; format: functional; details: 30 µM
[4] = target: Sialic acid-binding Ig-like lectin 9 (Homo sapiens) (UniProt Q9Y336); assay: Hs-Siglec9 ALPHAscreen SOP 20170721; details: 10 µM
Sialic acid-binding Ig-like lectin 9 (Homo sapiens), sequence (Q9Y336 whole entry): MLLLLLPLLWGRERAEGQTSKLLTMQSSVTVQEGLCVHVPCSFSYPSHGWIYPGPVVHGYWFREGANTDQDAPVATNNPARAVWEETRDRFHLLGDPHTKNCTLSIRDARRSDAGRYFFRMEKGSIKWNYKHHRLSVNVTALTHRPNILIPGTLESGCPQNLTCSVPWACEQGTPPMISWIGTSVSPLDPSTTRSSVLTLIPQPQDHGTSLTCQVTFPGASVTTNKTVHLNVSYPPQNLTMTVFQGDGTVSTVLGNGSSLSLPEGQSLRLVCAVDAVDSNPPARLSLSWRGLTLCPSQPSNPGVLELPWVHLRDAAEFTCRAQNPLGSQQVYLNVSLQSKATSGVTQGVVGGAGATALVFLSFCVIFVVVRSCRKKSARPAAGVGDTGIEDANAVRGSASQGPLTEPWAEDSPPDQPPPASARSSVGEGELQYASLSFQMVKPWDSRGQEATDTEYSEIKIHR

Trypanosoma cruzi = assay: Trypanosoma cruzi phosphomannomutase and mannose-1-phosphate guanylyltransferase assay; format: functional; details: 10 µM
[5] = target: T2, Arginase-2, mitochondrial (Homo sapiens) (UniProt P78540); assay: in vitro enzyme assay to detect the production of urea directly proportional to the activity of Arginase II; format: functional; details: 33.3 µM; note: in the data most compounds retested in dose-response had high values
T2 sequence (whole entry): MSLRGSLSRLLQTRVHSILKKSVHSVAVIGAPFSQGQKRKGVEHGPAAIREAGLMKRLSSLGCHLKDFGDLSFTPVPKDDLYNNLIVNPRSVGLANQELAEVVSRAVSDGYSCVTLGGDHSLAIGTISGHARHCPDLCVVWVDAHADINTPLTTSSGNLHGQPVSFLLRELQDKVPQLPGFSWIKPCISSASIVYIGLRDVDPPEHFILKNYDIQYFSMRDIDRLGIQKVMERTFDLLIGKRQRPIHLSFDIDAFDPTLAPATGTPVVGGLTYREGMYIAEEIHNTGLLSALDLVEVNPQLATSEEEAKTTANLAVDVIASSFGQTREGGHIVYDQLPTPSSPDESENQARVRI

[6] = target: T3, Proteasome subunit beta (Trypanosoma cruzi) (UniProt O96673); assay: Trypanosoma cruzi proteasome chymotrypsin-like activity (TcProtChymo) assay.; note: in the data most compounds retested in dose-response had high values; format: functional; details: 9.37 µM
T3 sequence (whole entry): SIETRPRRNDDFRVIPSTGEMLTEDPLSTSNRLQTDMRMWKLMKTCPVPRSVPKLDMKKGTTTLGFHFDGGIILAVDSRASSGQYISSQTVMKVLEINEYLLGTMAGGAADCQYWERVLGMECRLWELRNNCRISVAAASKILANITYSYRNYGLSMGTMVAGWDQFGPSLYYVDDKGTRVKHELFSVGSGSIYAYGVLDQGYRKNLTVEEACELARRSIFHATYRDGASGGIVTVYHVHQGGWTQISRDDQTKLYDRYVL

Homo sapiens = organism: Homo sapiens; assay: To identify inhibition of the IFN signalling (Jak-Stat) pathway via expression of an eGFP reporter gene under the control of an IFN-stimulated response element (ISRE) containing MxA promoter.; format: functional; details: 30 µM
[7] = target: T4, Tyrosyl-tRNA synthetase, putative (Trypanosoma cruzi (strain CL Brener)) (UniProt Q4DSP6); assay: Trypanosoma cruzi tyrosyl tRNA synthetase (TcYRS) _High Tyrosine SOP; format: functional; details: 30 µM; note: in the data most compounds retested in dose-response had high values
T4 sequence (whole entry): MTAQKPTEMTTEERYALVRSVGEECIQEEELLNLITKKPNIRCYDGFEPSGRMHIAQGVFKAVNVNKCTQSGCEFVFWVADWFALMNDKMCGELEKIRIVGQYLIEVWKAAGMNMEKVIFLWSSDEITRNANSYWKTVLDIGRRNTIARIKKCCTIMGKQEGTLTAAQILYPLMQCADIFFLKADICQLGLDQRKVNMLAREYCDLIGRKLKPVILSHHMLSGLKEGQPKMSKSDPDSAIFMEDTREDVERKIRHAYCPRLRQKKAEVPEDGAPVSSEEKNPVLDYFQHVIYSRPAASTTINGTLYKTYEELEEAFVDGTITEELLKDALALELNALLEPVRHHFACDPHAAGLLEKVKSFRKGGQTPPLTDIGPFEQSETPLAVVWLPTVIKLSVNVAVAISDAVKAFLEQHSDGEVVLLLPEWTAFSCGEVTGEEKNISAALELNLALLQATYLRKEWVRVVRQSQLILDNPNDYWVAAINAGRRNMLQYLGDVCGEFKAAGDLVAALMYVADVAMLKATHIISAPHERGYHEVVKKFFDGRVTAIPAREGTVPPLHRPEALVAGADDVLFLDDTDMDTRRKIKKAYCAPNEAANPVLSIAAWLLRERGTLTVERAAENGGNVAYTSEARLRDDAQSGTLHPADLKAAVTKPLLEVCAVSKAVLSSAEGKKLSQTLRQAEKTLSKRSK

[8] = target: T4, Tyrosyl-tRNA synthetase, putative (Trypanosoma cruzi (strain CL Brener)); assay: Trypanosoma cruzi tyrosyl tRNA synthetase (TcYRS) SOP; format: functional; details: 30 µM
[9] = target: Chromo domain-containing protein 1 (Saccharomyces cerevisiae (strain ATCC 204508 / S288c) (Baker's yeast)) (UniProt P32657); assay: ScCHD-1 Enzyme Inhibition Assay; format: functional; details: 30 µM; note: in the data most compounds retested in dose-response had high values
Chromo domain-containing protein 1 (Saccharomyces cerevisiae (strain ATCC 204508 / S288c) (Baker's yeast)), sequence (P32657 whole entry, the tested form may be a part): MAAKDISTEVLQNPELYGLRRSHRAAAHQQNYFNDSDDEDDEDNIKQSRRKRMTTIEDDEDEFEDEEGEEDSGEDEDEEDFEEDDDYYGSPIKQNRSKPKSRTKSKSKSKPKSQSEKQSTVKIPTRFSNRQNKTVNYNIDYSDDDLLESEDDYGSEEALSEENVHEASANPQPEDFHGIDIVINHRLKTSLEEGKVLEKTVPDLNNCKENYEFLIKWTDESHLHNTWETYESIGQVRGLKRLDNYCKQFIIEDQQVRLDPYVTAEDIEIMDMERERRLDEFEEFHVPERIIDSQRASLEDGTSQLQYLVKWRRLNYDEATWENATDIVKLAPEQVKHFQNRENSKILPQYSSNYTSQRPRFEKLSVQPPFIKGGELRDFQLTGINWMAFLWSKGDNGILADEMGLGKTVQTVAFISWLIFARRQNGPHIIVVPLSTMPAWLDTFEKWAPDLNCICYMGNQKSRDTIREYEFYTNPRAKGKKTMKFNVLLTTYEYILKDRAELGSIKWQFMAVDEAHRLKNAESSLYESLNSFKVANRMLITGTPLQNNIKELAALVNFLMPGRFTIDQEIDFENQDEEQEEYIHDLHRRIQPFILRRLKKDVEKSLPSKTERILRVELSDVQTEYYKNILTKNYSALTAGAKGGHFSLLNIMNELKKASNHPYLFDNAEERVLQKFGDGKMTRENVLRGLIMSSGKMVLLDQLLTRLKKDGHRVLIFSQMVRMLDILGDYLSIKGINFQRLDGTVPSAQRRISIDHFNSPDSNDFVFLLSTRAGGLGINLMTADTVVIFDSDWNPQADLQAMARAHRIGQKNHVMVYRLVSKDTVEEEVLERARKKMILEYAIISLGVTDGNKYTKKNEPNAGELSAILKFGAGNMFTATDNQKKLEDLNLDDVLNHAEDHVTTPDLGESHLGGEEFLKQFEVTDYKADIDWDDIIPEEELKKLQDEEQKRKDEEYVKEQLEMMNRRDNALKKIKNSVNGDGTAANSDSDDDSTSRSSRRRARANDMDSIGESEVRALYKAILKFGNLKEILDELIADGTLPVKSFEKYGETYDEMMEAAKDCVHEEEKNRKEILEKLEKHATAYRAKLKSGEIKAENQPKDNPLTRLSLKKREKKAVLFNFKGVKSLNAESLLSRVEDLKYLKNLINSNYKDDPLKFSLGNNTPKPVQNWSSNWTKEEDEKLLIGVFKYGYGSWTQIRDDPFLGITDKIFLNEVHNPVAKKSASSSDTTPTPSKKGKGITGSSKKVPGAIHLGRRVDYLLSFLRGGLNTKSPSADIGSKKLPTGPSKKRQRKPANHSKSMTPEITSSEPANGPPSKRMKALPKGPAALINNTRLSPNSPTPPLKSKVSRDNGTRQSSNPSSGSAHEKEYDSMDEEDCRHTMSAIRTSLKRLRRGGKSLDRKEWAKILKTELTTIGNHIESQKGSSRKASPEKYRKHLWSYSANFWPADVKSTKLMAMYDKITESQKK

Protein translocase subunit SecA (Escherichia coli (strain K12)), sequence (P10408 whole entry): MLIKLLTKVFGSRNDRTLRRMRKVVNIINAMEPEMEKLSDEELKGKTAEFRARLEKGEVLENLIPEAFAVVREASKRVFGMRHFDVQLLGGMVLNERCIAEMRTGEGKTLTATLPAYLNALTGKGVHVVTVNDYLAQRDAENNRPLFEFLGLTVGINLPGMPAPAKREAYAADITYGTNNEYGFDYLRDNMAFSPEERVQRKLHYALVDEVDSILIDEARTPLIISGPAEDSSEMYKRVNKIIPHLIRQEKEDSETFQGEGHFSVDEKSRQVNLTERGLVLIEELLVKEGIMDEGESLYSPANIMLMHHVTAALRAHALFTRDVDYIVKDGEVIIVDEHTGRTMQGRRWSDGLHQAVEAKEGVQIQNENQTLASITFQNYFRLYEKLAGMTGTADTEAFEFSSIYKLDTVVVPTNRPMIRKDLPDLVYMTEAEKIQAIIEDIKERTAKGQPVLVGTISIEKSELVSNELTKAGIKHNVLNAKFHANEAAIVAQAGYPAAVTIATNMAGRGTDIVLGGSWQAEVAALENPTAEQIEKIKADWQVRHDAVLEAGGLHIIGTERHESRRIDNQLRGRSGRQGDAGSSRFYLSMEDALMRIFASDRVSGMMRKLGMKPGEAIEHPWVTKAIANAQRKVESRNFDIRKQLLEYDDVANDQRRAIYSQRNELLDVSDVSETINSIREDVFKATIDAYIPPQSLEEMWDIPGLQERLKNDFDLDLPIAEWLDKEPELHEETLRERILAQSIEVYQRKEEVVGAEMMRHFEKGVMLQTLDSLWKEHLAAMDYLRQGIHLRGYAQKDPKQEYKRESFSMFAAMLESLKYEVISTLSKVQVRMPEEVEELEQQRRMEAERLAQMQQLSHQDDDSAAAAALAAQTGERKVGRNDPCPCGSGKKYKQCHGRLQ

Structure (SMILES) | Percent Effect [1] | Percent Effect [2] | Percent Effect [3] | Percent Effect [4] | Percent Effect (Trypanosoma cruzi) | Percent Effect [5] | Percent Effect [6] | Percent Effect (Homo sapiens) | Percent Effect [7] | Percent Effect [8] | Percent Effect [9]
CC(=O)N1CCC(Oc2ccc(Cl)cn2)CC1 | -1.02% | 5.48% | -4.62% | 4.94% | 4.5% | 8.64% | 3.19% | 18.8% | 3.23% | 7.5% | -4.92%
CN1CCN(C(CNC(=O)CCn2cccn2)c2cccs2)CC1 (stereo unspecified) | 1.81% | -2.67% | -4.22% | 0.224% | -3.6% | 4.17% | 6.63% | 5.37% | 2.73% | 3.7% | 2.11%
Cc1ncsc1C(=O)N1CCCN(Cc2cscn2)CC1 | -2.64% | 5.2% | 1.53% | 0.904% | 3.82% | -1.9% | -3.8% | -3.73% | 6.67% | 9.41% | -14.3%
CCc1nc(CN(C)CC2CCN(CCO)CC2)no1 | 0.69% | 2.7% | -8.99% | 9.52% | 6.56% | 10% | -1.55% | -14.8% | 2.65% | 9.76% | -0.692%
Cc1cnn(CC2CCCN2Cc2nccn2C)c1 (stereo unspecified) | -3.05% | -16.5% | -3.78% | -0.409% | 3.59% | 1.5% | 3.94% | 4.67% | 4.17% | 5.06% | -13.2%
COCc1cc(NCc2cc(F)ccc2F)n2nccc2n1 | -3.49% | -2.74% | -7.06% | 1.05% | -5.68% | 2.27% | 5.15% | 15.9% | 2.15% | 7.5% | -6.68%
CN(C)c1ccc(CNC(=O)c2ccc(Cl)cc2F)cc1 | -6.46% | 21.1% | -2.58% | 2.05% | 1.46% | -4.73% | 13.7% | 11.1% | 4.25% | 20.8% | -6.29%
COCc1ncn2c1CN(C(=O)C1CC=CC1)CC2 | -10.3% | 2.7% | -2.21% | -3.27% | -2.64% | -1.74% | 3.69% | 2.37% | 6.45% | 11.1% | 0.611%
Cc1cc(=O)n2ncnc2n1CC(O)c1cc(F)ccc1F (stereo unspecified) | -4.1% | 18.4% | 1.21% | -4.45% | 5.55% | 1.18% | 15.6% | 6.3% | 5.32% | 20.8% | -3.49%
NC(=O)C1CCN(C(=O)CCn2ccc3cc(Br)ccc32)CC1 | -0.921% | 4.17% | -4.65% | 21.5% | 2.43% | 14.6% | 2.63% | -3.52% | 3.16% | 2.56% | -4.07%
Cc1ccc(CN(Cc2cccnc2)C2CC(C)(C)NC(C)(C)C2)s1 | -5.72% | 1.35% | 9.33% | -0.663% | -3.36% | -5.8% | 10.1% | 13.4% | 2.15% | -1.3% | -9.11%
